High-throughput results: PubChem, several laboratories
Shown are actives, neighbours in structure and some others; about 13% of the full set was active somewhere.
RAM network inh: yeast RAM network inhibition; inhibition, % at 50 µM; S. cerevisiae dse1pr::URA3 reporter, 5-FOA growth OD615, 2 d; analog-sensitive cbk1-as2 kinase mutant strain; 190,000 tested, 1.8% active;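 active means inhibition above a set limit, 3 SD over mean compound inhibition, cut at about 8.4% in these data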;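 further: inhibition rescues growth on 5-FOA so higher OD means more RAM inhibition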
WT yeast gro inh: growth inhibition of WT yeast, mitochondrial fusion screen; 190,000 tested, 2.1% active; AID 1362; mitochondrial fusion phenotypic screen, WT strain; inhibition, % at 10 µM; in the data active means inhibition above about 58%; tested in S. cerevisiae
CHOP inhibitor: CHOP inhibition in unfolded protein response | CHO-K1 CHOP-promoter luciferase, tunicamycin-induced, 15-18 h | inhibition, % at 10 µM | 220,000 tested, 3.8% active;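 active means compounds that reduced the stress-induced luciferase reporter signal by more than about 70% of percent inhibition, limit read from the data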
Lmaj promast: reduces viability of Leishmania major promastigotes; resazurin fluorescence viability; inhibition, % at 10 µM; 200,000 tested, 9% active; AID 1063; in the data active means inhibition above about 50%;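 further: promastigotes grown with compound for 44 hours at 28 °C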
Hits are given with their value; - = inactive; . = no result given.

SMILES | RAM network inh | WT yeast gro inh | CHOP inhibitor | Lmaj promast
CC(C)CCNC(=O)NC(=O)CSc1nnc(-c2ccccc2Br)o1 | - | - | 86.6 | -
Cc1cc2c(N=NC(=O)CCc3ccccc3)c(O)[nH]c2cc1Br | - | - | 83 | -
COC(=O)COc1ccc(/C=N/NC(=O)c2ccc(N(Cc3ccccc3)S(C)(=O)=O)cc2)cc1 | - | - | - | 58
COc1ccc(C2(C)NC(=O)N(CC(=O)Nc3ccc(-c4nc5ccc(C)cc5s4)cc3)C2=O)cc1 (stereo unspecified) | - | - | 71 | -
CCC(=O)Nc1nnc(SCC(=O)NCCc2ccc(OC)c(OC)c2)s1 | - | - | - | -
NC(=O)C(=O)N/N=C/c1c(F)c(F)c(F)c(F)c1F | - | - | - | -
COCCNC(=O)C1CCN(S(=O)(=O)c2c(C)noc2/C=C/c2cccs2)CC1 | . | . | - | .
CCNC(=S)SCCOc1ccc(C)cc1 | - | - | - | 57
COc1ccc2cc(S(=O)(=O)N3CCCCCC3)ccc2c1 | - | - | - | 57
CCCOc1ccc(OCCOCCN2CCc3ccccc3C2)cc1 | - | - | - | 96.9
CCN(CC)CCOc1ncnc2c1oc1ccccc12 | - | - | - | -
Cc1ccc(-c2csc(NC(=O)N3CCOCC3)n2)cc1 | - | - | - | -
CCc1ccc(N(C(=O)c2snc(C(N)=O)c2N)C(C(=O)NCCC(C)C)c2c[nH]c3ccccc23)cc1 (stereo unspecified) | - | - | 86 | -
Cn1cccc1/C=C1\CCc2ccccc2C1=O | - | 59.7 | - | -
O=S(=O)(c1ccccc1)N1CC=C(c2ccccc2)CC1 | - | - | - | -
COc1cccc(CNCc2ccccn2)c1OC | - | - | - | -
Cc1cccc(NC(=S)N(CCCN2CCOCC2)C(C)c2cc3ccccc3o2)c1 (stereo unspecified) | - | - | - | 81
CN(C)C(=O)CSc1nnc(CCNC(=O)OC(C)(C)C)o1 | - | - | - | -
COC(=O)c1ccc(C2CC(=O)Nc3cc(OC)c(OC)c(OC)c32)cc1 (stereo unspecified) | - | - | - | -
COc1ccc(/C=C\c2nc(=O)c3ccccc3o2)cc1 | - | - | - | 84
O=C(Cc1ccc(Cl)c(Cl)c1)Nc1ccccc1N1CCOCC1 | - | - | - | -
O=C(C1CC(c2ccc(F)cc2)=NO1)N1CCN(Cc2ccccc2)CC1 (stereo unspecified) | - | - | - | 88.6
Cc1nc(NC(=O)CSc2ccccc2N)sc1C | - | - | - | -
O=C1CCC([N+](=O)[O-])C(c2cc3c(cc2Cl)OCO3)N1 (stereo unspecified) | - | - | - | -
CCN=C1S/C(=C\c2ccc(OC)c(OCC)c2)C(=O)N1CC | - | - | - | 69.6
SMILES | RAM network inh | WT yeast gro inh | CHOP inhibitor | Lmaj promast
Cc1nn(Cc2ccc(Cl)cc2)c(C)c1NC(=O)C(c1ccccc1)c1ccccc1 | - | - | - | 99
COc1ccccc1NC(=O)C(C)N1CCN(C/C=C/c2ccccc2)CC1 (stereo unspecified) | - | - | - | 84
O=C1NN(c2ccccc2)C(=O)/C1=C\c1ccc(-c2cc([N+](=O)[O-])ccc2O)o1 | - | - | - | -
CCOC(=O)c1cc[n+](CC(=O)c2ccc(F)cc2)cc1 | - | - | - | -
CCOC(=O)N/N=C(C)/C=C/c1ccco1 | - | - | - | 84
COc1ccc(C(=O)NCc2ccc3c(c2)OCO3)cc1S(=O)(=O)NCc1ccc(Cl)cc1 | - | - | - | 61
Cc1cc(C)[n+](-c2ccc(C(C)C)cc2)c2[nH]c(=O)[nH]c(=O)c12 | - | - | - | -
C[N+](C)(C)CCOc1ccc([N+](=O)[O-])cc1 | - | - | - | -
N=C1CCCN1CC(=O)c1ccc(Br)cc1 | - | - | - | -
COc1ccc(/C=N/NC(=O)c2c(C)nnn2-c2nonc2N)cc1OC | - | - | - | -
COc1ccccc1C(=O)N=c1sc2c(C)ccc(OC)c2n1C | . | . | - | .
COC(=O)c1ccc(Nc2cc(C)nc(-c3ccccc3O)n2)cc1 | - | - | - | -
Cc1cccc(-c2nnc(SCC3CNC(=O)O3)n2-c2ccc(Cl)cc2)c1 (stereo unspecified) | - | - | - | 96
O=C(Nc1ccc2nc(-c3cccnc3)[nH]c2c1)C1CCCCC1 | - | - | - | 68
COc1ccc(CCNC(=O)CSc2nnc3ccccn23)cc1 | - | - | - | -
CN(C)C(=O)N1CCN(C(=O)N(C)C)CC1 | - | - | - | -
Cc1c(C(=O)Nc2ccc(F)cc2)oc2ccc(S(=O)(=O)N3CCC4(CC3)OCCO4)cc12 | - | - | 71 | -
COc1ccc(N2CCN(c3oc(COc4ccccc4Cl)nc3C#N)CC2)cc1 | - | - | - | -
CC(=O)N1CCCc2cc(S(=O)(=O)Nc3ccc(C)cc3C)ccc21 | - | - | - | -
CC(C)Sc1nc(N2CCOCC2)c2c(c1C#N)CC(C)(C)SC2 | - | - | - | -
Cc1ccc(SCCNC(=S)Nc2cc(C)cc(C)c2)cc1 | - | 76 | - | 65
c1ccc(OCCOCCN2CCc3ccccc3C2)cc1 | - | - | - | 98.0
CSCCC(NC(=O)c1ccccc1)C(=O)OCC(=O)Nc1ccc(C)c(Cl)c1 (stereo unspecified) | - | - | 82 | -
COc1cccc(/C(C#N)=C/c2c(-c3ccc(Cl)cc3)nc3c(C)cccn23)c1 | - | - | - | 67
COc1cccc(C(=O)/C(C#N)=N/Nc2cccc(-c3ccnc(C)n3)c2)c1 | . | . | - | .
SMILES | RAM network inh | WT yeast gro inh | CHOP inhibitor | Lmaj promast
Cc1cccc(N=Nc2c(C)nn(-c3ccccc3)c2N)c1C | - | 83.3 | - | -
Clc1ccccc1CSc1nncn1NC/C=C/c1ccccc1 | - | - | - | -
Fc1ccc(NC(=S)NC2CCN(Cc3ccccc3)CC2)cc1 | - | - | - | 89
Cc1cc2ccccc2n1CCNC(=O)c1ccc(Br)o1 | - | - | - | -
O=S(=O)(c1ccc(N2CCN(S(=O)(=O)c3ccc4c(c3)OCCO4)CC2)nc1)N1CCCC1 | - | - | - | -
Cc1cc(C)c(NC(=O)c2ccccc2C(=O)c2ccccc2)c(C)c1 | - | - | - | -
N#Cc1cc(-c2ccccc2)cnc1Sc1ccc(Cl)cc1 | - | - | - | -
O=C(OCC(=O)N1CCN(S(=O)(=O)c2ccc(Cl)cc2)CC1)c1ccc([N+](=O)[O-])o1 | - | - | - | 57
COc1ccc(-n2cc(CNCCc3cnc[nH]3)c(-c3cccc(F)c3)n2)cc1 | - | - | - | 100
COc1ccc(C(=O)Nc2nc3cc4c(cc3s2)OCCO4)c(OC)c1 | . | . | - | .
